DUSP1 inh = inhibitors of human MKP-1 phosphatase. recombinant MKP-1, OMFP hydrolysis fluorescence. inhibition, %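 (compounds tested at a single concentration somewhere between 10 and 100 µM)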. 65,000 compounds, 0.15% hits;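 active means inhibition above about 50%, limit read from the data; inconclusive means inhibition over screen mean plus 3 SD, below that limit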;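 further: 0% = DMSO max control wells and 100% = wells with enzyme stopped by NaOH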
Cdc25B inh = human M-phase inducer phosphatase 2 inhibition; AID 368; 65,000 compounds, 0.1% hits; recombinant Cdc25B, OMFP fluorescence Ex485/Em525; inhibition, %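 (compounds tested at 10 µM final in the well)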; in the data active means inhibition above about 50%
BAP1 inh = human BAP1 deubiquitinase inhibition; AID 436; 72,000 compounds, 0.48% hits; Q92560; recombinant BAP1, Ub-AMC hydrolysis fluorescence kinetic; active compounds read low; calls only at 20 µM;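 active means activity remaining at or below 50% of control, provided the compound also passes the data quality filters; inactive means the rest, including low values that fail the filters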;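 further: 100% = DMSO wells rate and 0% = substrate alone blank rate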
HePTP inh = human HePTP phosphatase inhibition. recombinant HePTP phosphatase activity, OD absorbance. inhibition, % at 20 µM. 110,000 compounds, 0.64% hits. AID 521; in the data active means inhibition above about 50%; inconclusive means no clear call, values can overlap the other calls;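 further: plate controls were vehicle for no effect and reference inhibitor for full effect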
Target sequence (P35236 whole entry, looked up): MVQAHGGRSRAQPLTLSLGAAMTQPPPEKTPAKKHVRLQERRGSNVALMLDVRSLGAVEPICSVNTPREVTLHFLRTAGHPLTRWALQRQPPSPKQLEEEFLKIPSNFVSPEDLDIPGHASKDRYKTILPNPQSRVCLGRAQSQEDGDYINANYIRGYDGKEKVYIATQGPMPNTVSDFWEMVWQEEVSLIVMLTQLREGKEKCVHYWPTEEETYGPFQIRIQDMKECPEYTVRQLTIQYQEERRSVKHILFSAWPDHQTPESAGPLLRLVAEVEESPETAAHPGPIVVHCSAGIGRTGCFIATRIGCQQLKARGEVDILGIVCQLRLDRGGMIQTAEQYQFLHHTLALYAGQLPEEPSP
TNAP act DEA = human TNAP activation, intermediate phosphate acceptor; P05186; purified TNAP, CDP-star luminescence, 100 mM DEA, 30 min; active compounds read high; scale: 0 levamisole-inhibited, 1 vehicle-only enzyme; activation factor at 20 µM; 64,000 tested, under 10 active; AID 813;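 active means activation factor of at least 2 at 20 µM, relative to controls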
Ec RNAP inh = blocks E. coli RNA polymerase transcription | P0A8V2 | fluorescence transcription assay | inhibition, %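 (tested at 10 µM)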 | 62,000 compounds, 0.2% hits; in the data active means inhibition above about 20%;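 further: 0% = enzyme without compound and 100% = no enzyme blank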
Redox H2O2 = generates H2O2 by redox cycling in DTT; EC50, µM; Redox cycling H2O2 generation, phenol red/HRP; shares compounds with DUSP1 inh; 60 tested, under 10 active; call rule not given here
BAP1 inh confirm = BAP1 (human) enzyme inhibition, confirmed; shares compounds with BAP1 inh; purified BAP1, Ub-ethyl ester hydrolysis, HPLC; active compounds read low; % of control activity, % at 20 µM; 310 compounds, 8% hits;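 active means percent of control activity at or below 60%; inconclusive means HPLC trace unusable from injection failure or solvent front hiding peaks; inactive means the rest, plus ubiquitin peak ratio over a set limit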
Starred values were filed as active, the others as inactive; i = inactive; ? = inconclusive; . = not tested or not shown; + = active, no number. A selection: hits, their analogues and other compounds. The true share with any hit is near 1%.

SMILES	DUSP1 inh	Cdc25B inh	BAP1 inh	HePTP inh	TNAP act DEA	Ec RNAP inh	BAP1 inh confirm	others
Cc1cc(C)c2[nH]c(=O)c(CN(Cc3ccc4c(c3)OCO4)Cc3nnnn3C3CCCC3)cc2c1	3	-5	+	4	0.9	7	112
O=C1C=C(NCc2ccc(Cl)c(Cl)c2)CC1	70*	-3	i	3	0.9	3	.	Redox H2O2=>50
CN(C)c1ccc(NC(=O)CSc2nc3ccccc3c(=O)n2C2CCCCC2)cc1	30	7	+	5	0.9	3	57*
CCc1ccc(/C=C2/C(=O)NC(=O)N(c3cccc(C)c3)C2=O)cc1	.	.	.	9	.	.	.
O=C(Nc1ccc2nn(-c3ccc(F)cc3)nc2c1)c1ccco1	.	.	.	11	.	.	.
COc1ccc(NC(=O)c2nc[nH]c2C(=O)Nc2ccccc2C)cc1	28	5	+	-3	0.9	0	156
CC(C)c1cc(Nc2cccc(O)c2)cc(C(C)C)c1O	23	8	+	5	0.8	4	82
CCOc1cc(C=C2C(=O)NC(=O)NC2=O)ccc1OCc1c(C)no[n+]1[O-]	.	.	.	5	.	.	.
CC(=O)c1ccc(-n2c(C)ccc2C)cc1	.	.	.	0	.	.	.
CCOc1ccc(OCC)c(NC(=O)c2[nH]c(C)c(C(C)=O)c2C)c1	1	10	+	8	0.8	-3	121
CCOc1cccc2sc(NC(=O)c3ccc(Br)s3)nc12	4	-12	+	5	0.9	10	81
CCc1nc2c(cnn2-c2ccc(Cl)cc2)c(=O)n1-c1ccc(OC)cc1	4	6	+	11	0.9	7	89
COc1ccc(-c2noc(-c3ccc(Cl)cc3)n2)cc1	9	5	+	8	0.9	3	77
CC1(C)Cc2c(C#N)c(SCc3ccccc3)nc(N3CCOCC3)c2CO1	9	-11	+	3	0.9	8	121
Cc1cc(NC(=O)c2ccc(COc3ccc(Cl)c(C)c3)o2)no1	5	-5	+	15	0.9	0	163
Cn1ccnc1SCC(=O)Nc1ccc2c(c1)COC2=O	-1	8	.	12	0.9	10	.
CCN1CCN(Cc2c(C)[nH]c3c(ccc4ccccc43)c2=O)CC1	.	.	.	2	.	.	.
CCOC(=O)c1oc2ccc(S(=O)(=O)n3nc(-c4ccc(OC)cc4)cc3N)cc2c1C	17	5	+	0	1	2	75
Nc1c(C(=O)c2ccc(Br)s2)oc2ccccc12	13	-4	+	5	0.8	7	81
CCCCCOC(=O)CSc1nc2c(c(=O)[nH]c(=O)n2C)n1CCc1ccccc1	3	32	+	.	.	.	96
CCOC(=O)C(=CNc1ccc([N+](=O)[O-])cc1)C(=O)OCC	.	.	.	9	.	.	.
Cc1ccc(-n2nnnc2SCC(=O)Nc2ccc3c(c2)COC3=O)cc1C	7	5	+	-2	1	5	77
Cc1ccc2cc3c(NC(=O)c4ccco4)nn(CC(C)C)c3nc2c1	-19	1	+	-1	0.9	-4	109
COc1ccc(OC)c(NC(=O)c2cc3n(n2)C(C(F)(F)F)CC(c2ccc4c(c2)OCO4)N3)c1 (stereo not drawn)	24	-5	+	-4	0.9	2	102
CN(c1ccc(C(=O)N2CCCC2)cc1)S(=O)(=O)c1ccccc1	.	.	.	9	.	.	.
SMILES	DUSP1 inh	Cdc25B inh	BAP1 inh	HePTP inh	TNAP act DEA	Ec RNAP inh	BAP1 inh confirm	others
Cc1cc(C)cc(N2C(=O)C3C(c4ccccc4Cl)OC4(C(=O)c5ccccc5C4=O)C3C2=O)c1 (stereo not drawn)	.	.	.	-12	.	.	.
CC1CCc2c(sc(NC(=O)CCCOc3ccc(Cl)cc3Cl)c2C(N)=O)C1 (stereo not drawn)	.	.	.	-5	.	.	.
CCOc1cc(/C=C2\SC(=S)N(c3ccccc3)C2=O)cc([N+](=O)[O-])c1O	.	.	.	1	.	.	.
COc1ccc(NC(=O)c2c(C)c(-c3ccc(C)cc3)nc3ccccc23)c(OC)c1	.	.	.	-4	.	.	.
O=C(COc1ccc(Cl)cc1Cl)N1CCN(c2ccccc2)CC1	.	.	.	-8	.	.	.
CC(=O)c1cccc(NC(=O)c2ccc(Br)c(S(=O)(=O)N3CCCCC3)c2)c1	.	.	.	3	.	.	.
Cc1cccc2cc(CN(Cc3cccs3)C3(c4nnnn4C4CCCC4)CCCC3)c(=O)[nH]c12	15	9	+	8	0.9	2	74
Cc1cccc2cc(C(c3nnnn3C(C)(C)C)N3CCN(C(=O)c4ccco4)CC3)c(=O)[nH]c12 (stereo not drawn)	25	-20	+	9	0.9	15	42*
C=CCN1C(=O)NC(=O)/C(=C\c2cccc(OCc3ccccc3Cl)c2)C1=O	.	.	.	-13	.	.	.
COc1ccc(-c2nnc(SCC(=O)Nc3cccc(Cl)c3)o2)cc1	2	-1	+	0	1	8	109
COc1ccc(CC(=O)Nc2ccc(-c3noc(-c4cccc(OC)c4)n3)cc2)cc1	6	11	+	10	0.9	0	77
CCOC(=O)c1nnn(-c2nonc2N)c1CSc1ccc(C)cc1	4	-22	i	-4	1	6	.
Cc1ccc(CC2SC(=O)NC2=O)cc1Cl (stereo not drawn)	8	-13	i	2	1	8	.
CCc1cc(C(=O)Cc2cnn(-c3ccccc3)c2)c(O)cc1O	9	-10	+	2	1	0	129
CC(=O)C1=C(C)NC(SCC(=O)c2ccc(Cl)c(Cl)c2)=C(C#N)C1c1ccco1 (stereo not drawn)	6	3	+	4	0.8	9	42*
CCCCCn1c(SCCc2ccccc2)nc2c1c(=O)[nH]c(=O)n2C	-20	-6	i	5	1	-1	.
CCOC(=O)c1nnn(-c2nonc2N)c1COc1cc(C)c(Cl)c(C)c1	9	-18	+	-1	1	2	106
Nc1nn(S(=O)(=O)c2cccc3nsnc23)cc1-c1ccc(Br)cc1	5	2	+	-2	0.9	9	?
CCNC(=O)c1cc2c(C)nn(-c3ccccc3)c2s1	.	.	.	2	.	.	.
CC1=C(C(=O)Nc2ccccc2)C(c2ccc(C)o2)n2c(s/c(=C\c3ccco3)c2=O)=N1 (stereo not drawn)	-20	1	+	4	0.9	11	111
CCCN(CCC)c1ccc(/C=N/NC(=O)Cc2ccccc2)cc1	.	.	.	6	.	.	.
CCOC(=O)c1[nH]c(CSc2nnnn2-c2ccccc2C)c(C(=O)OCC)c1C	2	-14	+	3	0.9	7	93
COc1ccc(/C(C)=N\N=C2/NC(=O)C(Cc3ccc(C)cc3)S2)cc1 (stereo not drawn)	.	.	.	-6	.	.	.
CC(=O)C1=C(C)NC(SCC(=O)c2cc(Cl)ccc2Cl)=C(C#N)C1c1ccco1 (stereo not drawn)	15	6	+	7	0.9	5	96

Source: PubChem (several laboratories)
